Assay results published in PubChem BioAssay (NCI).
Several values for one entry are separate records, joined by “and”; a condition that tells them apart may be missing. Equal entries are not always repeated. About 83,000 compounds went through this panel and 20% of them were active in at least one assay; those are over-represented in the sample as a whole.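 Single-concentration screen, 48 h exposure, 96-well plates. Endpoint: percent growth. Below 10 = active.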 Activity calls are given as the source filed them.

What follows are molecules tested on MDA-MB-468 breast (assay: NCI-60 one-dose screen, 48 h (100 = growth as untreated, 0 = no growth, -100 = all killed)). Settings: 10 µM unless noted.

Structure (SMILES)	growth
COc1ccc(C2C=C(c3ccc(OC)c(OC)c3)N=C3SC=CN32)c(Br)c1 (stereo not given)	54.5% (inactive)
COc1ccc2cc(-c3ccc(NC(C)=O)c(=O)o3)ccc2c1	106% (inactive)
O=NN(CC(=O)N/N=C/C=C\c1ccccc1)CC(=O)N/N=C/C=C/c1ccccc1	91.1% (inactive)
C=C1CC2(OC1=O)C(=O)N(CCCN1C(=O)C3(CC(=C)C(=O)O3)c3ccccc31)c1ccccc12 (stereo not given)	-34% (active)
C(CCCSC1=NCCN1)CCSC1=NCCN1	92% (inactive)
COc1ccc([C@@H]2[C@@H](O)C(=O)N2c2cc(OC)c(OC)c(OC)c2)cc1Cl	22.8% (inactive)
CCc1cnc2ccccc2c1/C=C/c1ccc(N(C)C)cc1	24.9% (inactive)
COC(=O)C(Cc1ccccc1)Nc1nc(NC(Cc2ccccc2)C(=O)OC)nc(N2CCOCC2)n1 (stereo not given)	108% (inactive)
COc1ccc(C2=NN(C(=O)c3cc(OC)c(OC)c(OC)c3)C(c3ccc(N(C)C)cc3)C2)cc1 (stereo not given)	22.7% (inactive)
O=C1Nc2ccc(F)cc2/C1=N/c1nnc(Sc2ccccc2)s1	-0.912% (active)
C#CCC1(c2ccc(F)c(F)c2)NS(=O)(=O)c2ccccc21 (stereo not given)	95.2% (inactive)
Cc1nc(C)c(-c2nn3c(-c4cccc(F)c4)nnc3s2)s1	89.5% (inactive)
COc1cc(/C=C2/C(=O)Nc3ccc(Cl)cc32)ccc1OCc1ccc(Cl)cc1	87.2% (inactive)
CC(=O)Oc1ccc(C(OC(C)=O)OC(C)=O)cc1	109% (inactive)
COC(=O)c1cc(O)c2c(c1C(=O)OC)C[C@H]1[C@@H]3CC=C4C[C@@H](O)CC[C@]4(C)[C@H]3CC[C@]21C	35.3% (inactive)
Nc1cc2c3c(cccc3c1)C(=O)N(CCN1CCCC1)C2=O	40.2% (inactive)
Cc1cn(-c2cc(NC(=O)c3cncc(C#Cc4cnc5ccc(O[C@@H]6CCOC6)nn45)c3)cc(C(F)(F)F)c2)cn1	-74.8% (active)
C=C(C)[C@@H]1CC[C@]2(CO)CC[C@]3(C)[C@H](CC[C@@H]4[C@@]5(C)C=C(C#N)C(=O)C(C)(C)[C@@H]5CC[C@]43C)[C@@H]12	8.08% (active)
CCOc1ccc2c(S(=O)(=O)O)cccc2c1[N+](=O)[O-]	104% (inactive) and 106% (inactive)
c1ccc(Oc2c3ccccc3nc3ccccc23)cc1	-4.55% (active)

Structure (SMILES)	growth
N#CSCc1ccc(CSC#N)c(Cl)c1	44.1% (inactive)
COC(=O)/C=C/C(=O)c1cc(C)cc(C)c1O	110% (inactive)
O=C(Nc1cccc(C2=NCCN2)c1)c1ccc(N=Nc2ccc(C(=O)Nc3cccc(C4=NCCN4)c3)cc2)cc1	6.96% (active)
COc1cc(-c2csc(NC(=O)Nc3ccc(C(F)(F)F)cc3)n2)cc(OC)c1OC	-8.63% (active)
CN(Cc1cnc2nc(N)nc(N)c2n1)c1ccc(C(=O)N[C@@H](CCc2nn[nH]n2)c2nn[nH]n2)cc1	52.8% (inactive)
O=C(Nc1ccc(N2CCCCC2)c(Cl)c1)c1ccc(Br)o1	89.7% (inactive)
COC1=C(Br)C(=O)C(OC)=C(Br)C1=O	89.2% (inactive)
CC(=O)c1ccc(NS(=O)(=O)c2cccc(C(=O)Nc3ccc(Br)cc3)c2)cc1	15.3% [25 µM] (inactive)
CCCCCc1c(C)[nH]c(/C=C2\N=C(c3ccc[nH]3)C=C2Oc2ccc(OC)cc2)c1C	-54.8% [100 µM] (active)
CCOC(=O)N1CCN(CCCCOc2ccc(C(C)(C)CC)cc2)CC1	92.9% (inactive)
Cc1cc(CSc2ccc(Cl)cc2)ccc1N	102% (inactive)
O=C(CNC(=O)OCc1ccccc1)NCC(=O)Oc1ccc([N+](=O)[O-])cc1	106% (inactive)
COc1ccc(C2OCC(C)(C)CO2)cc1OC	92.4% (inactive)
COC[C@]12CC[C@@H](C)[C@H](C)[C@H]1C1=CC[C@@H]3[C@@]4(C)CCCNC(C)(C)[C@@H]4CC[C@@]3(C)[C@]1(C)CC2	-6.6% (active)
OCCCc1ccccc1	104% (inactive)
COc1ccccc1NC(=O)c1sc2nc3c(cc2c1N)C(=O)CCC3	23.4% (inactive)
Cc1cc2nc3c4cc(C=O)ccc4n(CCN(C)C)c3nc2cc1C	-5.88% (active)
Nc1nc(Cl)cc(=O)n1Cc1ccccc1	97.3% (inactive)
O=C(O)c1ccccc1Cc1ccc2c(c1)CCCC2	99.6% (inactive)
COc1ccc(-c2cc(-c3ccc(Cl)cc3)c(C#N)c(=O)n2CCCCC(=O)NO)cc1	72.6% (inactive)
